In PubChem BioAssay AID1159580 (chemical genetic matrix, 2015):
Where “and” joins values, the source holds several entries; their conditions need not be identical. Equal entries are not always repeated. Among all 5,500 compounds or so, about 2,000 (36%) were called active. Not shown: some 18% with an inconclusive outcome. Rule as the data show it: active = normalized growth mostly below about 0.91 (no sharp cut-off); inconclusive = no clear call, values can overlap the other calls; inactive = mostly above about 0.92. This is one part of the list.

Experiment: chemical genetic growth profiling, strain panel (AID 1159580);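 also: tested at 20 µM; growth read once vehicle control cultures reached saturation at 30 °C; 1 = growth at the plate median or of vehicle wells; lower values mean less growth of the strain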
Details: S. cerevisiae deletion strains, growth OD

Measured: normalized growth

CN(C)[C@@H]1C(=O)C(C(N)=O)=C(O)[C@@]2(O)C(=O)C3=C(O)c4c(O)ccc(Cl)c4[C@@](C)(O)[C@H]3C[C@@H]12
inactive: locus YAL013W, strain DEP1, hits give low values 1.01 | locus YAL021C, strain ccr4, hits give low values 0.956 | locus YAL026C, strain drs2, hits give low values 0.983 | locus YAL030W, strain snc1, hits give low values 0.981 | locus YBL061C, strain skt5, hits give low values 0.98 | locus YBR009C, strain hhf1, hits give low values 0.979 | locus YBR021W, strain FUR4, hits give low values 0.961 | locus YBR023C, strain chs3, hits give low values 0.993 | locus YBR171W, strain sec66, hits give low values 0.979 | locus YBR229C, strain ROT2, hits give low values 1.01 | locus YBR231C, strain swc5, hits give low values 0.986 | locus YBR279W, strain paf1, hits give low values 0.987 | locus YCL011C, strain gbp2, hits give low values 0.967 | locus YCL016C, strain dcc1, hits give low values 0.967 | locus YCL029C, strain bik1, hits give low values 1.02 | locus YCL069W, strain vba3, hits give low values 0.986 | locus YCR088W, strain abp1, hits give low values 0.988 | locus YDL005C, strain med2, hits give low values 0.985 | locus YDL035C, strain GPR1, hits give low values 0.976 | locus YDL040C, strain nat1, hits give low values 0.983 | locus YDL074C, strain BRE1, hits give low values 0.968 | locus YDL101C, strain DUN1, hits give low values 1 | locus YDL185W, strain tfp1, hits give low values 1.01 | locus YDL192W, strain arf1, hits give low values 0.97 | locus YDR001C, strain nth1, hits give low values 0.969 | locus YDR069C, strain doa4, hits give low values 0.947 | locus YDR101C, strain arx1, hits give low values 0.996 | locus YDR137W, strain rgp1, hits give low values 0.957 | locus YDR150W, strain NUM1, hits give low values 1 | locus YDR159W, strain sac3, hits give low values 0.968 | locus YDR162C, strain NBP2, hits give low values 1 | locus YDR195W, strain ref2 0.945 | locus YDR297W, strain sur2, hits give low values 0.991 | locus YDR318W, strain mcm21, hits give low values 1 | locus YDR334W, strain swr1, hits give low values 0.968 | locus YDR335W, strain msn5, hits give low values 0.98 | locus YDR388W, hits give low values 1.01 | locus YDR392W, strain spt3, hits give low values 0.895 | locus YDR502C, strain sam2, hits give low values 1.01 | locus YEL003W, strain gim4, hits give low values 0.973 | locus YEL037C, strain rad23, hits give low values 0.983 | locus YEL061C, strain CIN8 (second series), hits give low values 0.986 | locus YEL061C, strain CIN8, hits give low values 0.996 | locus YER015W, strain faa2, hits give low values 0.977 | locus YER016W, strain bim1, hits give low values 0.984 | locus YER110C, hits give low values 1.01 | locus YER111C, strain swi4, hits give low values 0.977 | locus YER155C, strain BEM2 (second series), hits give low values 0.95 | locus YER155C, strain BEM2, hits give low values 1.02 | locus YER167W, strain BCK2, hits give low values 1.01 | locus YFR010W, strain ubp6, hits give low values 0.972 | locus YGL078C, strain dbp3, hits give low values 0.994 | locus YGL086W, strain mad1, hits give low values 0.981 | locus YGL167C, strain pmr1, hits give low values 0.959 | locus YGL173C, strain kem1, hits give low values 0.985 | locus YGL227W, strain vid30, hits give low values 0.984 | locus YGL240W, strain doc1, hits give low values 0.982 | locus YGL248W, strain PDE1, hits give low values 0.942 | locus YGL253W, strain hxk2, hits give low values 0.974 | locus YGR078C, strain PAC10, hits give low values 0.976 | locus YGR135W, strain pre9, hits give low values 0.994 | locus YGR252W, strain gcn5, hits give low values 1 | locus YHR013C, strain ard1, hits give low values 0.98 | locus YHR027C, strain rpn1, hits give low values 0.981 | locus YHR030C, strain SLT2, hits give low values 1.01 and 1.03 | locus YHR079C, strain IRE1 (second series), hits give low values 1.01 | locus YHR079C, strain IRE1, hits give low values 1.1 | locus YHR094C, strain hxt1, hits give low values 1.01 | locus YHR129C, strain ARP1, hits give low values 0.99 | locus YHR142W, strain chs7, hits give low values 0.986 | locus YHR200W, strain rpn10, hits give low values 0.987 | locus YIL066C, strain RNR3, hits give low values 0.922 | locus YIL073C, strain SPO22, hits give low values 0.976 | locus YIL125W, strain kgd1, hits give low values 0.998 | locus YIR030C, strain dcg1, hits give low values 1.01 | locus YJL092W, strain hpr5, hits give low values 0.971 | locus YJL095W, strain BCK1 (second series), hits give low values 0.971 | locus YJL095W, strain BCK1, hits give low values 0.981 and 1.04 | locus YJL115W, strain asf1, hits give low values 0.96 | locus YJL129C, strain trk1, hits give low values 0.991 | locus YJL134W, strain LCB3, hits give low values 1.01 | locus YJL154C, strain vps35, hits give low values 0.973 | locus YJL164C, strain tpk1, hits give low values 0.961 | locus YJL166W, strain qcr8, hits give low values 0.97 | locus YJL168C, strain set2, hits give low values 1 | locus YJL187C, strain SWE1 (second series), hits give low values 0.988 | locus YJR043C, strain POL32, hits give low values 0.971 | locus YJR066W, strain TOR1, hits give low values 0.972 | locus YJR075W, strain HOC1, hits give low values 1 | locus YKL009W, strain mrt4, hits give low values 1.02 | locus YKL068W, hits give low values 1 | locus YKL085W, strain MDH1 (second series), hits give low values 1.01 | locus YKL085W, strain MDH1, hits give low values 1.01 | locus YKL160W, strain elf1, hits give low values 0.962 | locus YKR001C, strain vps1, hits give low values 0.978 | locus YKR026C, strain gcn3, hits give low values 0.975 | locus YKR091W, strain srl3, hits give low values 0.985 | locus YLL001W, strain dnm1, hits give low values 0.976 | locus YLL026W, hits give low values 0.987 | locus YLL041C, strain sdh2, hits give low values 0.97 | locus YLR027C, strain aat2, hits give low values 0.987 | locus YLR039C, strain RIC1, hits give low values 1.01 | locus YLR058C, strain SHM2, hits give low values 0.998 | locus YLR102C, strain apc9, hits give low values 1.02 | locus YLR113W, strain HOG1, hits give low values 1.05 | locus YLR221C, strain rsa3, hits give low values 0.987 | locus YLR258W, strain gsy2, hits give low values 0.975 | locus YLR262C, strain YPT6 (second series), hits give low values 1.01 | locus YLR262C, strain YPT6, hits give low values 1.03 | locus YLR268W, strain sec22, hits give low values 0.992 | locus YLR320W, strain mms22, hits give low values 0.996 | locus YLR330W, strain CHS5, hits give low values 0.999 | locus YLR342W, strain FKS1 (second series), hits give low values 0.848 | locus YLR342W, strain FKS1, hits give low values 0.989 | locus YLR357W, strain rsc2, hits give low values 0.938 | locus YLR370C, strain arc18, hits give low values 0.96 | locus YLR371W, strain rom2, hits give low values 0.983 | locus YLR384C, strain iki3, hits give low values 0.995 | locus YLR418C, strain cdc73, hits give low values 0.988 | locus YML016C, strain PPZ1, hits give low values 0.998 | locus YML032C, strain rad52, hits give low values 0.988 | locus YML120C, strain ndi1, hits give low values 0.97 | locus YML124C, strain tub3, hits give low values 1.01 | locus YMR058W, strain fet3, hits give low values 0.965 | locus YMR078C, strain ctf18, hits give low values 1 | locus YMR125W, strain sto1, hits give low values 0.944 | locus YMR129W, hits give low values 0.983 | locus YMR205C, strain PFK2, hits give low values 0.989 | locus YMR223W, strain ubp8, hits give low values 0.985 | locus YMR231W, strain pep5, hits give low values 0.99 | locus YMR307W, strain GAS1, hits give low values 0.956 | locus YNL067W, strain RPL9B, hits give low values 0.991 | locus YNL071W, strain lat1, hits give low values 0.989 | locus YNL183C, strain NPR1, hits give low values 0.982 | locus YNL209W, strain ssb2, hits give low values 0.99 | locus YNL233W, strain BNI4, hits give low values 0.974 | locus YNL248C, strain rpa49, hits give low values 0.993 | locus YNL250W, strain rad50, hits give low values 1.01 | locus YNL271C, strain bni1, hits give low values 1.01 | locus YNL298W, strain CLA4, hits give low values 1.03 | locus YNL307C, strain MCK1, hits give low values 1.01 | locus YNL322C, strain KRE1 (second series), hits give low values 0.983 | locus YNR049C, strain mso1, hits give low values 0.968 | locus YNR052C, strain pop2, hits give low values 0.997 | locus YOL006C, strain TOP1, hits give low values 0.768 | locus YOL012C, strain htz1 1.03 | locus YOL147C, strain pex11, hits give low values 1.02 | locus YOR001W, strain rrp6, hits give low values 0.978 | locus YOR061W, strain CKA2, hits give low values 0.988 | locus YOR069W, strain VPS5, hits give low values 1 | locus YOR070C, strain gyp1, hits give low values 0.98 | locus YOR080W, strain dia2, hits give low values 0.974 | locus YOR083W, strain WHI5, hits give low values 0.952 | locus YOR106W, strain vam3, hits give low values 0.929 | locus YOR136W, strain idh2, hits give low values 1.03 | locus YOR144C, strain elg1, hits give low values 1.01 | locus YOR184W, strain ser1, hits give low values 1.02 | locus YOR231W, strain MKK1, hits give low values 1.05 | locus YOR265W, strain rbl2, hits give low values 0.989 | locus YOR270C, strain vph1, hits give low values 0.991 | locus YOR290C, strain snf2, hits give low values 0.941 | locus YOR316C, strain cot1, hits give low values 1.01 | locus YPL051W, strain arl3, hits give low values 0.984 | locus YPL055C, strain LGE1, hits give low values 0.96 | locus YPL078C, strain atp4, hits give low values 0.958 | locus YPL106C, strain sse1, hits give low values 0.929 | locus YPL240C, strain hsp82, hits give low values 0.981 | locus YPL241C, strain CIN2, hits give low values 0.997 | locus YPL256C, strain CLN2, hits give low values 1.03 | locus YPR119W, strain clb2, hits give low values 1.02 | locus YPR141C, strain kar3, hits give low values 1.01 | locus YPR163C, strain tif3, hits give low values 0.995 | locus YPR167C, strain met16, hits give low values 1.01 | strain wtn01, hits give low values 0.979
